The results in this text go back to PubChem BioAssay AID1508600 (Functional Genomics Laboratory (NCATS/FGL), 2020).

About 3,700 (7%) of roughly 53,000 sequences were called active.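 How the source made its calls: active means gene knockdowns whose robust z-score for IL-1 alpha signal is at least 2 or at most -2, so actives lie on both sides; inactive means the rest.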 The full list was thinned out, with actives kept by preference.

The nature of this test: Components of the Cytosolic LPS Sensing Pathway: Gene Identification via Genome-wide siRNA Screen.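 Further: robust z of the log signal after scaling to non-targeting control siRNA wells of the plate.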 The following applies: RAW264.7 macrophages, IL-1a HTRF, actives lie on both sides, screened at 100 nM (by protocol), cells primed 5 h with Pam3CSK4 first. Put shortly: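 Three distinct siRNAs per gene were tested singly at 100 nM in RAW264.7 macrophages. Following Pam3CSK4 priming and 24 hour LipidA transfection, IL-1a secretion was read by HTRF.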
(In TR-FRET formats the signal depends on donor and acceptor labels being close together.)
As to CCUGUGCCUCGUUUUAUUUTT against Fam161a, the z-score is 0.807 (inactive).

As to GCCUCAUUUGCUUCACUGUTT against Cd163l1, the z-score is 0.148 (inactive).

With GGCGGACUUGGAUUACAGCTT against Rassf10, the z-score is 2.21 (active).

As to GGGACUGUAAUACCAUGAUTT against Rnase10, the z-score is 0.0343 (inactive).

As to CCAUGCUUCCCUUCAACAUTT against Adcy2, the z-score is 2.64 (active).

GCAGGAUGCAGCGAUAGUUTT against Slc2a6: the z-score is -0.952 (inactive).

On to GGCAAACUGUCUCUUCAGATT against Pim1, for which the z-score is -0.131 (inactive).

As to GCUAAACGAGUUAUUGGUGTT against Ecpas, the z-score was 0.829 (inactive).

As for CCUUGGAAUGCAUAGCCAATT against Sdk1, the z-score is 0.285 (inactive).

As to GCCAGUGUCCCUAAUAAGGTT against Ager, the z-score is 0.2 (inactive).

On to CGGCCAUAUAAUUUUGAAUTT against Tbx20, for which the z-score is 0.233 (inactive).

For the sequence GGAAUUAUCUUCAUCCCUGTT against Abhd10, the z-score is -4.79 (active).

On to CCUACCUAUUUAUCAAAGATT against Sgms1, for which the z-score is 0.977 (inactive).

In the case of CCGCUUGCUCAUUGUAUCATT against Ruvbl2, the z-score was -0.976 (inactive).

For CGGUCAACAUCAAUGGUAATT against Gkn1, the z-score is -1.28 (inactive).

On to GGAGUUGAUAAUAUGGUGGTT against Uck1, for which the z-score was 0.712 (inactive).

In the case of GCCAUGAUGACUAACCUUATT against Dbpht2, the z-score was -1.27 (inactive).

For GGUAUGAUGGGAAAUUUUUTT against Tmod2, the z-score is 1.07 (inactive).

On to GGAUGUAACUGAAAGAGAATT against Fam133b, for which the z-score is -1.11 (inactive).

For GGGAGUGCCUGGGUUUGUATT against Dusp28, the z-score was 3.19 (active).

In the case of GGAACAGGCCGAGUUAGUATT against Olfr414, the z-score is 1.45 (inactive).

With GGACUGUGCAACUUUGUGGTT against Timp3, the z-score is -0.634 (inactive).

GGACCAGACGAACAGUGAUTT against Surf2: the z-score was 2.28 (active).

GCGUAUUUCCUUUCGGAGUTT against Exoc3: the z-score is 0.116 (inactive).

For the sequence GGUGAUGCGAUCUUCUUUATT against Anxa10, the z-score is 1.76 (inactive).

With GGUGGAGUUAGAAAACUACTT against BC048679, the z-score is -0.341 (inactive).

Regarding CCUGUUUUCCGACUUGUUGTT against Il4ra, the z-score is 0.809 (inactive).

Take GGAGCUGAUGACUUCAGGCTT against Mmp19: the z-score was 1.17 (inactive).

As to GGUGAGAUUACUGAAAGAATT against Plod2, the z-score was -0.0899 (inactive).

Take GCUAGGUGGGCAACUGUAUTT against Lpar3: the z-score is 2.12 (active).

As for CCUCAAUUGGAUAAAGAAGTT against Gzma, the z-score is 1.7 (inactive).

As for GGAAGAAGAUAAAGAGAAATT against Gtf2a1, the z-score is 1.09 (inactive).

Regarding GGUCAAGUCAGCAUUCCUGTT against Hspbp1, the z-score was -1.78 (inactive).

In the case of GGAAGUUUGCUCAAUCUCATT against Jarid2, the z-score was 1.12 (inactive).

With CCUCAUCGAUGCACUACCCTT against Lrfn4, the z-score is -0.338 (inactive).

Consider GCUCAGCUGUGGGUAAUACTT against Raver2, for which the z-score is -2.77 (active).

In the case of GGUCAUCUUCCUUUUUGCUTT against Olfr1501, the z-score was -1 (inactive).

Consider GGACUUAUCUCAUCCAAGATT against Gm9946, for which the z-score is 0.39 (inactive).

Regarding GCCUGAAAGGCCUCACAAATT against Eloa, the z-score is -0.72 (inactive).

As for GGGCUUUCCCAGUUCCUAATT against Bmp6, the z-score is 2.04 (active).

On to GGACUAAUCCCAUUUUCUUTT against Zfp422, for which the z-score is -0.292 (inactive).

On to CCCGGGUUGGGUGUACAUUTT against Sds, for which the z-score is 3.62 (active).

In the case of GCUGUAUGGGAAGGGUUACTT against Tsen2, the z-score was 0.829 (inactive).

For the sequence GGUGUCAGAAGCAGUGUAUTT against Treml1, the z-score was 0.459 (inactive).

Consider GGACAAAGAUAAUGGAAAATT against Erlec1, for which the z-score was 0.353 (inactive).

As for GGUCUUCAGAUAAUCUUCCTT against Brinp1, the z-score is 1.91 (inactive).

For the sequence GGCUCGAUUACUGAGUACATT against Bnip2, the z-score is 0.884 (inactive).

GGUGGUCACUAAGAAGUUCTT against Prps1l1: the z-score was 2.48 (active).

On to GGUCUUAAGGAGAAAUGAATT against Cbln2, for which the z-score is -0.48 (inactive).

Take GGAGCAUUUGUUUCCAAGATT against Cd38: the z-score is -1.33 (inactive).

For GGAUAACUGCUUCAUUUCCTT against Agbl1, the z-score is 0.62 (inactive).

For the sequence GACCAACCCUCACUAAGCUTT against Tcstv3, the z-score was -0.364 (inactive).

Consider GGCUGGUUGGAAGGAAAAUTT against Ints6l, for which the z-score was 2.1 (active).

As for GGCUCUGUGCAGACAUUUCTT against Pop5, the z-score was -1.51 (inactive).

As to GGGAUUUGAGCAUCUUUCCTT against Lrrc40, the z-score is 0.571 (inactive).

For GCAGCGAGGUUAUCAGUAATT against Sox8, the z-score was -0.554 (inactive).

In the case of GGAUGGAGAUUAUGAAGAGTT against Pcsk9, the z-score is -0.248 (inactive).

Turning to GGGAGCUAAUGAGCAAGGATT against Galk1, the z-score was 2.5 (active).

As to GGUUCAAUGCUCCCUUCGATT against Ghrl, the z-score is 0.712 (inactive).

Consider GGGUGUUAGAAAUCAUUAUTT against Dgkd, for which the z-score is 1.19 (inactive).

As to GGACGCAAGUACAAAUUUATT against Tnxb, the z-score is 1.13 (inactive).

For CCAUAUAUGAUAGGAAACUTT against Pon2, the z-score was -0.288 (inactive).

As to GGAAGUAAAAACAUACCUUTT against Chac2, the z-score was 2.02 (active).

As for CCUCACAAAGCACAAUAUCTT against Sntg1, the z-score is -1.46 (inactive).

Take GGAUCAACGGAUUUUAGAATT against Gcfc2: the z-score is 1.21 (inactive).

As to GGCCCAUCUGAGGAAGCUUTT against Magea4, the z-score was -1.55 (inactive).

Regarding GGAUCAAAAGGUGAAUGCUTT against Vmn1r67, the z-score is -2.54 (active).

As for GGUCUGUAUGUCAUUUAUCTT against Ywhag, the z-score is -0.208 (inactive).

For the sequence GGGCAAAAAAGGUCUAUUCTT against Rfpl4, the z-score is 0.44 (inactive).

In the case of GCUACUUCAUGGAAUCUUCTT against Mrgprb8, the z-score is -0.668 (inactive).

Take GGAUGUACAAUAAUUGGGATT against Pramel39: the z-score is 1.45 (inactive).

With GGAUGAUUUAUGGUUACUGTT against Vmn1r80, the z-score was 2.01 (active).

GGGAAGAGCCCUAAUAUUATT against Aldh1a2: the z-score was -0.098 (inactive).

Turning to CCUACAAGCAGAGUACAAUTT against Myo10, the z-score is 1.06 (inactive).

Take GGAAUUCAGCUUUGUGCAATT against Asl: the z-score is 0.764 (inactive).

GUGGCAGCACGACCUAUUCTT against Alyref2: the z-score was -0.175 (inactive).

GGCAUAGCCACUAAAAAAATT against Muc2: the z-score was -0.832 (inactive).

Regarding CCUUUUUGCUGAAUGUGGATT against Aard, the z-score was 0.798 (inactive).

With CCAUAUGUGAUUUGUCUUGTT against Cacnb2, the z-score was -0.706 (inactive).

Regarding GCAUGUGUACCAUUUACCUTT against Prdx1, the z-score is 1.87 (inactive).

As for GCUGAGUGAAUCCACGUACTT against Mzb1, the z-score is -2.65 (active).

For CCAUGUCAAACACCUUAGUTT against Crebzf, the z-score was 1.26 (inactive).

Consider GGCUUUAAGAAUGUAUCGCTT against Dpp3, for which the z-score is -0.751 (inactive).

For GGUGACUCCAAGAAUGUGGTT against Wfdc1, the z-score is -0.703 (inactive).

As to GGAAUAAAACUUCUGAGAATT against Oog1, the z-score was -1.66 (inactive).

Take CCCGCUUGUUCUGAUGAUATT against 2310039H08Rik: the z-score was -2.26 (active).

On to GGAGAUAAAAAUCCAAGCATT against Stx19, for which the z-score was 0.274 (inactive).

Consider GCGUCUCAUAGAGUUGGUGTT against Mblac2, for which the z-score is 0.0617 (inactive).

In the case of GCGCAAUAAGAUCUUCAUGTT against Ddx55, the z-score was 0.454 (inactive).

For GGUGAAAGGAGCAAAUGAUTT against Fyco1, the z-score is -0.332 (inactive).

As for GGCUAACCGAAGCCAUCCUTT against Tceal9, the z-score is 0.969 (inactive).

GGAACUAAUGUGCAGGAGGTT against Suclg2: the z-score was 0.459 (inactive).

GGUUCAGUUUUGGCUGGCUTT against Olfr558: the z-score is 2.04 (active).

For GGUGAUACGUAUUUUUUAGTT against Pan3, the z-score is -1.09 (inactive).

On to GUGUUUCCUUGUUAAGAUUTT against Bloc1s4, for which the z-score was -0.841 (inactive).

As to “GGACUCAUUGACUUCAUCATT against Atg12”, the z-score is -1.8 (inactive).

For the sequence GCAAGAAAACCUUAGCUCATT against Trpm2, the z-score was -0.518 (inactive).

On to GGCCAGACAAAUGAUGCCATT against Slc25a30, for which the z-score is -3.04 (active).

With GCAGUUCUGGUUCUGUCUGTT against Nudcd3, the z-score is -0.203 (inactive).

Regarding GGAUAGCACAGCCCUACAUTT against Kcns1, the z-score was -0.197 (inactive).

As to GGGUUUUUUUUUUCCUUCCTT against Hsd17b1, the z-score is -0.0306 (inactive).

For GGAAGAAAAAGAUGAGAAATT against Hrc, the z-score is 0.394 (inactive).

As for GCGGGUGAAAUACACCAAGTT against Trim28, the z-score is -2.2 (active).

Turning to GGCGAGAAAUUCUUCACAUTT against Plxna3, the z-score was -1.51 (inactive).

In the case of CGCAGAGUUAAUUUCUUGUTT against Rchy1, the z-score is 0.995 (inactive).

Consider CGAUUUGCCUUAUUUUUCATT against Litaf, for which the z-score is 1.23 (inactive).

For the sequence “GGAAAUCUGAGUGUGCACUTT against Pcdhgb1”, the z-score was 1.45 (inactive).

In the case of GGACACUUUCAGACCUUAGTT against Ankrd27, the z-score is -0.116 (inactive).
